This is an account of results in PubChem BioAssay AID652010 (The Scripps Research Institute Molecular Screening Center, 2013).

Molecules are shown by their SMILES. Hit rate of the full screen: of about 370,000 compounds, about 4,100 (1.1%) were called active.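 How the source made its calls: active means inhibition above the mean over all tested compounds plus 3 SD (cut at about 3.6% in these data); inactive means the rest.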 The list comes from a sample in which actives are over-represented; it also holds similar structures and randomly drawn compounds.

A short description of the test: DAX1 (NR0B1) inhibitors on StAR promoter, primary screen, cell-based, luminescence, SF-1 (NR5A1), full-length DAX-1 (AID 652010).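 Further: 0% = DAX-1 cells with DMSO and 100% = cells lacking DAX-1 with DMSO.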 The settings on record: HEK293T StAR-luciferase reporter, SF-1/DAX-1 repression relief; at 6.8 µM; stronger effect = higher value. For orientation: A reporter such as luciferase makes a cellular process visible.
One may read the inhibition as the relative decrease from the control value, in per cent. As for `CCOC(=O)c1cc2c(nc1NC(=S)Nc1ccccc1)CC(C)(CC)OC2` (stereo not drawn), the inhibition was -0.51% (inactive). To `COc1cc(SC)ccc1C(=O)Nc1cc(C)ccn1` belongs 4.19% (active); to `COC(C(=O)Nc1ccc(S(=O)(=O)Nc2ccc(C)c(C)c2)cc1)c1ccccc1` (stereo not drawn), -1.03% (inactive). For `Nc1nc2c(ncn2[C@@H]2O[C@H](CNS(=O)(=O)N3CCc4ccccc4C3)[C@@H](O)[C@H]2O)c(=O)[nH]1` the value was -0.84% (inactive); for `CCCCCCCCNS(=O)(=O)/C=C/c1cc(C)ccc1CNC(=O)OC(C)(C)C`, -1.91% (inactive); for `COC(=O)C1=C(C)N(Cc2ccccc2C(F)(F)F)C(=NCc2ccc(OC)cc2)NC1c1cccc(C(F)(F)F)c1` (stereo not drawn), -2.23% (inactive).

Take `COc1ccccc1-c1nnc(NC(=O)c2ccc3ncsc3c2)o1`: the inhibition was 0.87% (inactive). For `COc1ccc(-c2c(NC(=O)c3ccco3)oc3ccc(Cl)cc3c2=O)cc1` the value was -0.46% (inactive); for `COC(=O)C1CN(CC(C)C)CCS(=O)(=O)N1Cc1ccc(F)cc1` (stereo not drawn), -0.94% (inactive); for `CCCCOCCCNC(=O)C[C@H]1C[C@@]2(C(=O)OC)C(=C[C@H](COCc3ccccc3)O[C@@H]2C)N(Cc2cccc3ccccc23)C1=O`, -0.91% (inactive). To `CCCOc1ccc(Oc2c(Cl)cnn(Cc3cccc4ccccc34)c2=O)cc1` belongs 0.1% (inactive); to `O=C(CSc1nc2sc3c(c2c(=O)n1-c1ccccc1)CCCC3)NN=Cc1ccc(OCc2ccccc2)cc1`, 0.1% (inactive). For `COc1cc(/C=N/O)ccc1OCc1ccc([N+](=O)[O-])cc1` the value was 4.6% (active).

Turning to `CN(C)Cc1cn(-c2ccc(-c3noc4c3C(=O)N(CC(=O)N3CCOCC3)CC4)cc2)nn1`, the inhibition is -0.33% (inactive). For `COc1cccc(CNC(=O)[C@H]2CCCN2C(=O)[C@H]2CCCN2C(=O)C2CCCCC2)c1` the value was -1.49% (inactive). Turning to `CCCCNc1cccc2c1S(=O)(=O)N[C@@H](C)CO2`, the inhibition was -0.56% (inactive). For `Cc1ccsc1C(=O)NCCc1ccco1`, the inhibition is 4.3% (active). To `CC(C)(C)C1CCC(=NNC(=O)c2ccc(Br)o2)CC1` (stereo not drawn) belongs 2.87% (inactive); to `NNc1cccc(C=Cc2ccccc2)cc1=O`, 4.11% (active). For `COc1ccc(/C=C/C(=O)OCC(=O)N2CCN(S(=O)(=O)c3ccc(C)cc3C)CC2)cc1OC` the value was -1.45% (inactive); for `Cc1ccc(NC(=O)C2(N3CCC3=O)CCCCC2)cc1`, -0.08% (inactive). With `COc1cc(/C=C/C(=O)OCC(=O)NCCCc2ccccc2)ccc1O`, the inhibition was -0.2% (inactive). Turning to `CCOc1ccc(N(CC(=O)Nc2c(C)n(C)n(-c3ccccc3)c2=O)S(=O)(=O)c2ccc(Cl)s2)cc1`, the inhibition was -1.26% (inactive). To `CCOC(=O)[C@@]12CN(C(=O)OC(C)(C)C)CC=C1N(Cc1ccc(OC)cc1)C(=O)[C@H]2CC(=O)NCc1ccc(OC)c(OC)c1` belongs -0.16% (inactive); to `N/C(=N\OC(=O)CC1CCCCC1)c1ccccc1`, -0.16% (inactive).

On to `CC1CCN(c2ccc(-c3ccc(NC(=O)c4ccco4)cc3)nn2)CC1`, for which the inhibition is 2.92% (inactive). Turning to `Cc1cc(C)nc(Nc2n[nH]c(-c3ccccc3N)n2)n1`, the inhibition was 4.12% (active).

Regarding `CC(=O)C1(C(=O)Nc2nccs2)CC(c2ccccc2C(F)(F)F)=NO1` (stereo not drawn), the inhibition was -0.45% (inactive). For `COC(=O)c1cc(S(=O)(=O)N2CCN(C(=O)C3CCCO3)CC2)cn1C` (stereo not drawn) the value was 0.73% (inactive); for `C/C(=N\OC(=O)c1ccccc1)c1c(C)nc2cc(C)ccn12`, -0.48% (inactive); for `CC(=O)c1nn(-c2ccc(C)cc2)cc1C(=O)c1cccc(Br)c1`, -0.24% (inactive). For `O=C(Nc1ncccc1O)c1ccc(S(=O)(=O)N2CCCCCC2)cc1` the value was 6.81% (active); for `Cc1ccc(C(=O)C2CCN(CC(=O)NCCC(C)C)CC2)cc1`, -0.3% (inactive).

In the case of `COc1ccc(-c2ccc(CN3C(CC(C)C)C(=O)N(Cc4cn(CC5CCCCC5)nn4)CCS3(=O)=O)cc2)cn1` (stereo not drawn), the inhibition was 3.92% (active).

Regarding `COc1ccc(CN2C/C(=C/c3ccccc3)N3C(=O)C[C@@H](c4ccccc4)N=C23)c(OC)c1`, the inhibition is -0.16% (inactive). For `O=C1c2ccccc2C(c2nc3ccccc3[nH]2)N1c1ccccc1` (stereo not drawn) the value was -1.53% (inactive); for `COc1ccc(Cn2cc(CN3[C@@H](CC(C)C)COc4cc(Br)ccc4S3(=O)=O)nn2)cc1`, 0.86% (inactive); for `CCCNC(=O)C1CC(=O)N(c2ccc(OCc3ccccc3)cc2)C1` (stereo not drawn), 5.35% (active). As to `Cc1cc(=O)[nH]c(SCC(=O)Nc2ccc(Cl)cc2C)n1`, the inhibition was 0.86% (inactive). To `O=C(Nc1ccc2oc(-c3ccccc3F)nc2c1)c1ccco1` belongs 4.4% (active); to `O=C(Nc1ccc(S(=O)(=O)N2CCCCC2)cc1)c1cnccn1`, 0.17% (inactive); to `O=C(/C=C/c1ccccc1)Nc1nnc(SCC(=O)c2ccc3ccccc3c2)s1`, 0.17% (inactive). For `C#CCNC(=O)C[C@H]1C[C@@]2(C(=O)OC)C(=C[C@H](C(C)C)O[C@@H]2C2CC2)N(Cc2ccco2)C1=O` the value was 0.65% (inactive); for `O=C(COC(=O)/C=C/c1ccc2c(c1)OCO2)NC1CCS(=O)(=O)C1` (stereo not drawn), 0.14% (inactive). For `Nc1c(C(=O)Nc2ccc3c(c2)OCCO3)nnn1Cc1ccccc1` the value was 11.8% (active); for `CCN(CC(=O)Nc1c(F)cccc1F)C(=O)c1ccc(-c2ccccc2)cc1`, 0.8% (inactive); for `COC(=O)c1ccc(CN2C(=O)[C@]3(OCCC=C[C@H]3C)c3c(Br)cccc32)cc1`, 1.3% (inactive).

For the compound `Clc1ccc(-n2c(COc3ccccc3)nnc2SCc2nc3ccccc3[nH]2)cc1`, the inhibition was 0.06% (inactive). For `O=C(Nc1cccc(F)c1)[C@@H]1CCCN1` the value was -0.32% (inactive). In the case of `COc1ccc(CNC(=O)COc2ccccc2C(=O)c2cnn(-c3ccccc3)c2)cc1OC`, the inhibition was 4% (active).

For the compound `COC(=O)C1CN(CCc2ccccc2)CCS(=O)(=O)N1Cc1cccc(Cl)c1` (stereo not drawn), the inhibition is -1.7% (inactive). To `COc1ccc(N2CCN(CCNS(=O)(=O)c3ccc(C(C)(C)C)cc3)CC2)cc1` belongs -0.04% (inactive). For `O=C(Nc1ccn(Cc2ccccc2)n1)c1n[nH]c([N+](=O)[O-])c1Cl` the value was 5.27% (active); for `COc1ccccc1C(=O)CSc1nnc(-c2ccccn2)n1-c1ccccc1`, -0.86% (inactive). As for `CCCNC(=O)Nc1ccc2c(c1)C(=O)N(C)[C@H]1CC[C@H](CC(=O)NCC3CCCCC3)O[C@@H]1CO2`, the inhibition was -0.63% (inactive). To `Nc1nc2cc(Cl)ccc2n1N` belongs 0.18% (inactive); to `C=CCOC/C=C/C#CCN(CC=C)Cc1ccc(OC)cc1OC`, -0.5% (inactive); to `CC1CN/C(=C\C(=O)c2ccc(Br)cc2)C(=O)N1` (stereo not drawn), 4.26% (active).
